Experimental data reported in the supplement of paper PMC10849652.
Of roughly 8,800 targets only a part is listed; those with a hit were picked by preference. About 0.5% of all pairs of compound and target were hits.

What was measured:
Test in all cases: log2 fold change, soluble protein after heating vs DMSO (PISA); higher = thermal stabilisation; K562 lysate, 10 uM; active = over 0.2 and 3.5 SD of the protein, either way, in both replicates (recomputed)
erlotinib = compound: C#Cc1cccc(Nc2ncnc3cc(OCCOC)c(OCCOC)cc23)c1 [erlotinib]
How it was run: (§1)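 Following dounce homogenisation of K562 pellets in PBS pH 7.4 with 1 mM MgCl2, crude extract at 1 mg/mL protein was incubated for 30 min with 10 μM compound. Aliquots were then heated for 3 min over 48°C-58°C and pooled, NP-40 was added to 0.5% at 4°C, and soluble protein was recovered as the supernatant at 21,000xg for 90 min. Channel-sum-equalised TMTpro 16plex LC-MS/MS quantified this protein. Each value, from duplicates, is a log-two fold change in thermal stability relative to solvent controls.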

[1] = compound: C/C(=N\NC(=O)C1=CC(=CC=C1)S(=O)(=O)N2CCOCC2)/C3=C(C=CC(=C3)Cl)O
How it was run: as §1

[2] = compound: C1=CC(=CC=C1C2=NC3=C(N2)C=C(C=C3)C(=O)N)OC4=CC=C(C=C4)Cl
How it was run: as §1

[3] = compound: C1=CC2=C(C=CC(=C2)/C=C\3/C(=O)NC(=NCC4=CC=CS4)S3)N=C1
How it was run: as §1

[4] = compound: C1=CC2=NC=CN=C2C=C1/C=C/3\C(=O)NC(=O)S3
How it was run: as §1

[5] = compound: C1=CC=C(C=C1)C2=NC(=C(N2)C3=CC=NC=C3)C4=CC(=C(C=C4)Cl)O
How it was run: as §1

[6] = compound: C1=CC=C2C(=C1)C3=NNC4=CC=CC(=C43)C2=O
How it was run: as §1

[7] = compound: C1CCN(C1)C(=O)NC2=CC=CC(=C2)NC3=NC=C(C(=N3)NCCC4=CN=CN4)Br
How it was run: as §1

[8] = compound: C1CN(CCC1(CC2=CC=C(C=C2)Cl)N)C3=NC=NC4=C3C=CN4
How it was run: as §1

IRAK-1-4 Inhibitor I = compound: C1COCCN1CCN2C3=CC=CC=C3N=C2NC(=O)C4=CC(=CC=C4)[N+](=O)[O-] [IRAK-1-4 Inhibitor I]
How it was run: as §1

ibrutinib = compound: C=CC(=O)N1CCC[C@@H](n2nc(-c3ccc(Oc4ccccc4)cc3)c3c(N)ncnc32)C1 [ibrutinib]
How it was run: as §1

[9] = compound: CC(=O)c1cnc2ccc(-c3cc(Cl)c(O)c(Cl)c3)nc2c1N[C@H]1CC[C@H](CN(C)C)CC1
How it was run: as §1

ralimetinib = compound: CC(C)(C)Cn1c(N)nc2ccc(-c3[nH]c(C(C)(C)C)nc3-c3ccc(F)cc3)nc21 [ralimetinib]
How it was run: as §1

[10] = compound: CC(C)(O)CC(=O)NCCn1ccc2ncnc(Nc3ccc(Oc4cccc(C(F)(F)F)c4)c(Cl)c3)c21
How it was run: as §1

[11] = compound: CC(C)C1=C2N=C(C=C(N2N=C1)NCC3=CC=CC=C3)NCCCCCCN
How it was run: as §1

[12] = compound: CC1=C(C(CC(=O)N1)C2=CC=C(C=C2)C(F)(F)F)C(=O)NC3=C(C=C4C(=C3)C=NN4)F
How it was run: as §1

[13] = compound: CC1=C(C2=C(C=C1)C(=O)C3=CC=CC=C3N2CCCN)C
How it was run: as §1

[14] = compound: CC1=C(C=C(C=C1)NC(=O)C2=CC(=CC=C2)C(C)(C)C#N)NC3=CC4=C(C=C3)N=CN(C4=O)C
How it was run: as §1

[15] = compound: CC1=C(C=C(C=C1)NC(=O)C2=CC(=CC=C2)N(C)C)NC(=O)C3=CC=C(C=C3)O
How it was run: as §1

[16] = compound: CC1=CC=C(C=C1)SC2=C3C=C(SC3=CN=C2)C(=O)N
How it was run: as §1

Measured: log2 fold change

FOXK1 (UniProt P85037)
inactive: erlotinib 0.014 | [1] -0.029 | [2] 0.038 | [3] 0.013 | [4] -0.057 | [5] -0.011 | [6] 0.007 | [7] -0.036 | [8] 0.013 | IRAK-1-4 Inhibitor I -0.014 | ibrutinib 0.033 | [9] 0.005 | ralimetinib 0.082 | [10] 0.063 | [11] -0.011 | [12] 0.018 | [13] 0.007 | [14] -0.025 | [15] -0.001 | [16] 0.011

EAPP (UniProt Q56P03)
UniProt Q56P03, sequence (Q56P03 whole entry, looked up): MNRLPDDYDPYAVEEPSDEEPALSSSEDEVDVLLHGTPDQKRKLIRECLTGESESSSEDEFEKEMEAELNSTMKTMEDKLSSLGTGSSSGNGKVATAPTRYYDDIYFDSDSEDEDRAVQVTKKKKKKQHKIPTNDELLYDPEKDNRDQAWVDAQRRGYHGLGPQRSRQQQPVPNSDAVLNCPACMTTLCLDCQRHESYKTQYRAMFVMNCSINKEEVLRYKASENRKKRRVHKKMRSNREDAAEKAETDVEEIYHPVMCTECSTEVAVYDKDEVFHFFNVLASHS
active: [1] 0.349
inactive: erlotinib 0.012 | [2] 0.018 | [3] 0.098 | [4] 0.073 | [5] 0.011 | [6] -0.094 | [7] 0.024 | [8] 0.103 | IRAK-1-4 Inhibitor I -0.014 | ibrutinib -0.105 | [9] 0.025 | ralimetinib -0.1 | [10] -0.059 | [11] -0.035 | [12] 0.037 | [13] -0.037 | [14] -0.015 | [15] 0.052 | [16] -0.042

FBXO38 (UniProt Q6PIJ6)
UniProt Q6PIJ6, sequence (Q6PIJ6 whole entry, looked up): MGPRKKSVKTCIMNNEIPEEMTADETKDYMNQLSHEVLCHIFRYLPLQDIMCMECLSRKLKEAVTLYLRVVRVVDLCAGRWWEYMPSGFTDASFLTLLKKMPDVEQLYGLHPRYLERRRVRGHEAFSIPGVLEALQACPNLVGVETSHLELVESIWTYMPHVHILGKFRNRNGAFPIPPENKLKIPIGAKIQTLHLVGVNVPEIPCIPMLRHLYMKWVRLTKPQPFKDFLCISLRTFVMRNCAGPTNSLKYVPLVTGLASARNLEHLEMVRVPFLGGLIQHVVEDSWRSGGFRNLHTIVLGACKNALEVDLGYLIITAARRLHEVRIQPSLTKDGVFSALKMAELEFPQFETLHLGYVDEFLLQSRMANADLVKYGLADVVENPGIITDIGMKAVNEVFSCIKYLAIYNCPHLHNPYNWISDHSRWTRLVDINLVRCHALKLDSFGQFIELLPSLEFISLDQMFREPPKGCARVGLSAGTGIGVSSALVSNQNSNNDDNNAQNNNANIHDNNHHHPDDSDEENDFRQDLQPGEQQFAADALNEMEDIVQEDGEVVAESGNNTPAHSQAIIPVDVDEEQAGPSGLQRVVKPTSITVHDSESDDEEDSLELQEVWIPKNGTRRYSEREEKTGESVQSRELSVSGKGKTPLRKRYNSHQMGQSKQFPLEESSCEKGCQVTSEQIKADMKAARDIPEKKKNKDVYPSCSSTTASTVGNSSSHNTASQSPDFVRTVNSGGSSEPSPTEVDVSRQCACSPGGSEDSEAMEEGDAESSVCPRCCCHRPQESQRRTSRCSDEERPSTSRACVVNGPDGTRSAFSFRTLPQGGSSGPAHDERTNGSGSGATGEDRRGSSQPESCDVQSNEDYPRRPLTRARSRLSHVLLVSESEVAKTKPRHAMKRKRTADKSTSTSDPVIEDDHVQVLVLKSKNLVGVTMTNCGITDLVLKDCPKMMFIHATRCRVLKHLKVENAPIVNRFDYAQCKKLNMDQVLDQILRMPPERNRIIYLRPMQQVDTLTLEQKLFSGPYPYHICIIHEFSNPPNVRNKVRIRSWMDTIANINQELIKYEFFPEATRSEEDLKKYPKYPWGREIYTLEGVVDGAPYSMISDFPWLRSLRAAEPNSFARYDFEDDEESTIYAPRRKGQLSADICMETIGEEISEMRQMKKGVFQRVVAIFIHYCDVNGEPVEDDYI
inactive: erlotinib 0.102 | [1] 0.041 | [2] 0.013 | [3] -0.047 | [4] -0.041 | [5] 0.06 | [6] 0.077 | [7] -0.06 | [8] 0.021 | IRAK-1-4 Inhibitor I -0.052 | ibrutinib -0.042 | [9] 0.063 | ralimetinib 0.083 | [10] 0.009 | [11] -0.078 | [12] -0.037 | [13] -0.073 | [14] -0.098 | [15] 0.009 | [16] 0.175

FCHO1 (UniProt O14526)
UniProt O14526, sequence (O14526 whole entry, looked up): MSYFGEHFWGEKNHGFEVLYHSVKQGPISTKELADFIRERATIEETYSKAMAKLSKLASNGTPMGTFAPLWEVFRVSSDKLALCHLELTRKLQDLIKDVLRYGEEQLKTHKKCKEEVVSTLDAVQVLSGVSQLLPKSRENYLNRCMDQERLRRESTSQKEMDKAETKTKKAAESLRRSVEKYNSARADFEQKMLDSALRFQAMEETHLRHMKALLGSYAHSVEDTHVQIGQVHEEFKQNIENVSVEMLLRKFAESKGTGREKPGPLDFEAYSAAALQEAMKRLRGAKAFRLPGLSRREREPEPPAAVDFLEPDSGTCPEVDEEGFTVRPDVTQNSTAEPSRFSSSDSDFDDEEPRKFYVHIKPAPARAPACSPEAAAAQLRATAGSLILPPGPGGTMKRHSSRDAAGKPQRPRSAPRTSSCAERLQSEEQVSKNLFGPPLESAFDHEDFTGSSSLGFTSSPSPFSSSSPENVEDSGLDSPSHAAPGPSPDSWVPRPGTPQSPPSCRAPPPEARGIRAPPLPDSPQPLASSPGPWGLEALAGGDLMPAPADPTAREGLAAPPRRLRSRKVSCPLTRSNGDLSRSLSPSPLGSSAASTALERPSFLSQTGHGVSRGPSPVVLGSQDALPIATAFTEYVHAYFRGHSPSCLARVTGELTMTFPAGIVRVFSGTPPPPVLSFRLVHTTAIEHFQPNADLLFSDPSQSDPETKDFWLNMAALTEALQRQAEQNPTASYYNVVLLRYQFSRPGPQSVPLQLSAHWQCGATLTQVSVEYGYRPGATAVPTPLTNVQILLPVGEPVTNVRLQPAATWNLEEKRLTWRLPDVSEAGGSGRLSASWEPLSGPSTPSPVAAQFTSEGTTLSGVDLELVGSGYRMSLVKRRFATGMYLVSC
inactive: erlotinib 0.062 | [1] 0.034 | [2] 0.045 | [3] -0.055 | [4] 0.024 | [5] 0.065 | [6] -0.064 | [7] -0.044 | [8] -0.022 | IRAK-1-4 Inhibitor I -0.021 | ibrutinib -0.053 | [9] 0.022 | ralimetinib 0.018 | [10] 0.014 | [11] 0.013 | [12] 0.031 | [13] 0.018 | [14] 0.002 | [15] 0.004 | [16] 0.041

ERCC4 (UniProt Q92889)
inactive: erlotinib -0.008 | [1] -0.04 | [2] 0.033 | [3] 0.015 | [4] -0.021 | [5] -0.003 | [6] -0.096 | [7] -0.006 | [8] 0.051 | IRAK-1-4 Inhibitor I 0.029 | ibrutinib -0.02 | [9] 0.027 | ralimetinib -0.028 | [10] 0.006 | [11] 0.059 | [12] -0.021 | [13] -0.029 | [14] 0.013 | [15] 0.025 | [16] -0.054

FBLL1 (UniProt A6NHQ2)
UniProt A6NHQ2, sequence (A6NHQ2 whole entry, looked up): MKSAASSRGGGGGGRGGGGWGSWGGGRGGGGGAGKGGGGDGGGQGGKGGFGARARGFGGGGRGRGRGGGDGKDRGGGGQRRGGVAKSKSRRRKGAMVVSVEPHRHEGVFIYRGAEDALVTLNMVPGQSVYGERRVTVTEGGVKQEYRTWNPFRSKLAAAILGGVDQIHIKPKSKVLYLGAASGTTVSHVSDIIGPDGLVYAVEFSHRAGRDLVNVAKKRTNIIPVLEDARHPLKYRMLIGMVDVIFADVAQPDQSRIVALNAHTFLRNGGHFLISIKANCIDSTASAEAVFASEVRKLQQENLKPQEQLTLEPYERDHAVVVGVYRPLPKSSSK
inactive: erlotinib -0.003 | [1] -0.015 | [2] -0.008 | [3] 0.059 | [4] 0.075 | [5] -0.031 | [6] -0.031 | [7] 0.021 | [8] 0.022 | IRAK-1-4 Inhibitor I -0.004 | ibrutinib -0.042 | [9] -0.031 | ralimetinib 0.029 | [10] -0.056 | [11] -0.014 | [12] 0.001 | [13] -0.121 | [14] 0.006 | [15] 0.049 | [16] -0.018

FADS3 (UniProt Q9Y5Q0)
UniProt Q9Y5Q0, sequence (Q9Y5Q0 whole entry, looked up): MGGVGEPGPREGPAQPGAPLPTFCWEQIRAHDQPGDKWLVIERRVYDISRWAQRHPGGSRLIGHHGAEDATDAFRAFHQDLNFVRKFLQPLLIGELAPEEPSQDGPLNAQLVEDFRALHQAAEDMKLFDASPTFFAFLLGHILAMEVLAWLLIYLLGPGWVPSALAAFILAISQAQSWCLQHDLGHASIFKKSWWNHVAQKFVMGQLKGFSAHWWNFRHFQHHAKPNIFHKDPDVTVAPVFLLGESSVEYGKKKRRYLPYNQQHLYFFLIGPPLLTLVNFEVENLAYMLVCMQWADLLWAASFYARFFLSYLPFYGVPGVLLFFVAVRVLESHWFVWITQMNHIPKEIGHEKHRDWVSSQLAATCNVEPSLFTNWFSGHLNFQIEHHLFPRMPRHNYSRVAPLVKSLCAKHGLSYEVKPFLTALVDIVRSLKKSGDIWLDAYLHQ
inactive: erlotinib 0.075 | [1] -0.355 | [2] -0.052 | [3] 0.118 | [4] 0.016 | [5] -0.072 | [6] -0.124 | [7] 0.109 | [8] -0.291 | IRAK-1-4 Inhibitor I -0.097 | ibrutinib 0.11 | [9] -0.02 | ralimetinib -0.123 | [10] 0.075 | [11] -0.051 | [12] 0.074 | [13] -0.49 | [14] 0.015 | [15] 0.017 | [16] -0.017

EIF2B3 (UniProt Q9NR50)
UniProt Q9NR50, sequence (Q9NR50 whole entry, looked up): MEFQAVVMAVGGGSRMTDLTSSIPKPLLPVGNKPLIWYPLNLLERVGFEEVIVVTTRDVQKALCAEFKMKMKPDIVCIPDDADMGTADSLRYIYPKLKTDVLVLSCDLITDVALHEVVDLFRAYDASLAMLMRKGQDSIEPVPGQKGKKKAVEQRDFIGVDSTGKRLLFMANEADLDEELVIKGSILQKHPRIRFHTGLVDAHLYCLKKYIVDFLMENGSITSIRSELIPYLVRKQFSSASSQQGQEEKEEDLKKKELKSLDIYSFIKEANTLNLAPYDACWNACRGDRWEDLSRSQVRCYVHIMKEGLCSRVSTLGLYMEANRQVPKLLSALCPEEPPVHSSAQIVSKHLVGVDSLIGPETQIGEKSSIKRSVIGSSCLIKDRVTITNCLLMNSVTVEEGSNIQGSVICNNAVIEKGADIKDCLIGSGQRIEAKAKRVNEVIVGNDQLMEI
inactive: erlotinib 0.01 | [1] 0.029 | [2] -0.019 | [3] -0.009 | [4] 0.024 | [5] 0.001 | [6] -0.003 | [7] 0.014 | [8] 0.018 | IRAK-1-4 Inhibitor I -0.01 | ibrutinib 0.007 | [9] 0.02 | ralimetinib 0.011 | [10] 0.005 | [11] 0.004 | [12] -0.004 | [13] -0.007 | [14] 0.043 | [15] 0.021 | [16] -0.004

GEMIN5 (UniProt Q8TEQ6)
inactive: erlotinib -0.001 | [1] 0.004 | [2] -0.012 | [3] 0.015 | [4] 0.032 | [5] -0.006 | [6] -0.034 | [7] 0 | [8] -0.006 | IRAK-1-4 Inhibitor I -0.025 | ibrutinib 0.012 | [9] -0.01 | ralimetinib 0.03 | [10] -0.001 | [11] 0.016 | [12] -0.02 | [13] -0.026 | [14] 0.005 | [15] 0.014 | [16] 0.007

EHD2 (UniProt Q9NZN4)
UniProt Q9NZN4, sequence (Q9NZN4 whole entry, looked up): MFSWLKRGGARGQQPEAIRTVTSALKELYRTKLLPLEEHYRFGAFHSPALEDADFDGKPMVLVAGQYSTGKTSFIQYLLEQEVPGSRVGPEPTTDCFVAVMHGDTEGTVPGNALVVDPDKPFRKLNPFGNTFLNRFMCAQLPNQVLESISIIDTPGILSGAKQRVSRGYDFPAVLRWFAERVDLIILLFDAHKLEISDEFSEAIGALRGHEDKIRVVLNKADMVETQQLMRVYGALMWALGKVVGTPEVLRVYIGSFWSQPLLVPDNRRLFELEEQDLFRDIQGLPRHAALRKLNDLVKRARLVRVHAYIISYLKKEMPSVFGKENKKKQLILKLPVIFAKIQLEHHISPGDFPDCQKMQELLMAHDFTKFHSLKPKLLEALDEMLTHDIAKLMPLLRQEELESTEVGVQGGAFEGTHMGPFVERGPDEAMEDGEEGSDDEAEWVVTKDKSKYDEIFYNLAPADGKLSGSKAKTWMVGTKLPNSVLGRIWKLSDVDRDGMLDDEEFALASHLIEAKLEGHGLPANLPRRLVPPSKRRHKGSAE
inactive: erlotinib 0.048 | [1] -0.167 | [2] -0.043 | [3] -0.063 | [4] 0.012 | [5] -0.002 | [6] -0.071 | [7] -0.004 | [8] 0.012 | IRAK-1-4 Inhibitor I 0.01 | ibrutinib -0.004 | [9] 0.035 | ralimetinib 0.054 | [10] -0.027 | [11] -0.005 | [12] 0.066 | [13] 0.063 | [14] 0.019 | [15] 0.059 | [16] 0.017

FARSA (UniProt Q9Y285)
UniProt Q9Y285, sequence (Q9Y285 whole entry, looked up): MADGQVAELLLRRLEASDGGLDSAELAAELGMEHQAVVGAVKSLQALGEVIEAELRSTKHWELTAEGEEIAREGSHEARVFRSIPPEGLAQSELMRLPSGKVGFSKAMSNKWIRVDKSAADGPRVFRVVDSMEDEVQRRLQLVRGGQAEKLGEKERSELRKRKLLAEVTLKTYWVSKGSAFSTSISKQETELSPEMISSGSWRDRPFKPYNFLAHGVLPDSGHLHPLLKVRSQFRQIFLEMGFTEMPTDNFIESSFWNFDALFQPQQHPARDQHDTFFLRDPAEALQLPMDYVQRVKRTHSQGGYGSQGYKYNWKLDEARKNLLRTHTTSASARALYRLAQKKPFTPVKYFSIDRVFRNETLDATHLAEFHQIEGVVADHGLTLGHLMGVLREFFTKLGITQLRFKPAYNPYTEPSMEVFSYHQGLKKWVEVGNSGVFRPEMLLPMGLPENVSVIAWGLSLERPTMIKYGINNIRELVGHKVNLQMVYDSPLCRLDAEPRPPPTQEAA
inactive: erlotinib 0.045 | [1] -0.001 | [2] -0.054 | [3] 0.009 | [4] 0 | [5] 0.119 | [6] -0.005 | [7] 0.009 | [8] -0.023 | IRAK-1-4 Inhibitor I -0.018 | ibrutinib -0.006 | [9] -0.02 | ralimetinib 0.048 | [10] 0.025 | [11] 0.06 | [12] -0.014 | [13] -0.063 | [14] 0.055 | [15] 0 | [16] 0.006

DST (UniProt Q03001)
inactive: erlotinib 0.025 | [1] -0.035 | [2] 0.046 | [3] -0.03 | [4] -0.042 | [5] 0 | [6] -0.16 | [7] -0.046 | [8] 0 | IRAK-1-4 Inhibitor I 0.04 | ibrutinib 0.007 | [9] -0.031 | ralimetinib -0.034 | [10] -0.098 | [11] 0.021 | [12] -0.052 | [13] -0.054 | [14] 0.049 | [15] 0.063 | [16] -0.046

EDC3 (UniProt Q96F86)
inactive: erlotinib -0.008 | [1] -0.01 | [2] -0.023 | [3] -0.02 | [4] -0.031 | [5] 0.035 | [6] -0.011 | [7] -0.027 | [8] -0.013 | IRAK-1-4 Inhibitor I 0 | ibrutinib 0.038 | [9] 0.016 | ralimetinib 0.004 | [10] 0.001 | [11] 0.046 | [12] 0.039 | [13] -0.014 | [14] 0.009 | [15] 0.019 | [16] -0.023

GDPD1 (UniProt Q8N9F7)
UniProt Q8N9F7, sequence (Q8N9F7 whole entry, looked up): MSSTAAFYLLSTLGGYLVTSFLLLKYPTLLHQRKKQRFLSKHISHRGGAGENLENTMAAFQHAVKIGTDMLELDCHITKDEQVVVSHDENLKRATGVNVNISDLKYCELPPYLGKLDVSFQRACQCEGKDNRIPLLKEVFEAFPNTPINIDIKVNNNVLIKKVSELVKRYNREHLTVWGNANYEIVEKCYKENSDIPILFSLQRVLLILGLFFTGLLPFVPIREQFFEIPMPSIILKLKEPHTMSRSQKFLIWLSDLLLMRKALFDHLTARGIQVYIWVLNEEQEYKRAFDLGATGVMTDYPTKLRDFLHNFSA
inactive: erlotinib -0.037 | [1] 0.248 | [2] -0.112 | [3] 0.001 | [4] -0.041 | [5] 0.011 | [6] -0.024 | [7] 0.032 | [8] 0.086 | IRAK-1-4 Inhibitor I 0.038 | ibrutinib 0.039 | [9] -0.058 | ralimetinib 0.06 | [10] -0.137 | [11] 0.047 | [12] -0.032 | [13] -0.001 | [14] 0.055 | [15] 0.024 | [16] -0.063

FAM98A (UniProt Q8NCA5)
inactive: erlotinib -0.004 | [1] -0.026 | [2] 0.028 | [3] -0.048 | [4] -0.02 | [5] 0.01 | [6] 0.014 | [7] -0.05 | [8] -0.017 | IRAK-1-4 Inhibitor I -0.04 | ibrutinib -0.033 | [9] -0.019 | ralimetinib 0.046 | [10] 0.008 | [11] 0.014 | [12] 0.04 | [13] -0.045 | [14] 0.008 | [15] 0.035 | [16] 0.029
